In PubChem BioAssay:
The source made the active and inactive calls.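 Rule for the calls, unless noted: active = NADPH fluorescence slope more negative than the mean of all samples by about 3 SD, 99.7% confidence; inactive = the rest.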

Key:
[1] = inhibitors of TNFa-induced NFkB p65 translocation, primary screen, imaging, HUVEC, MLSMR starter and 10KST1 sets (AID 438;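 active = inhibition above 20% together with a positive visual image hit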;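 note: compound added about 3h40 before a 20 min TNFalpha stimulation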;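 for inhibition: signal is the nuclear over cytoplasmic p65 intensity ratio per well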); conditions: HUVEC TNFa-induced p65 nuclear translocation; cell count: measured here: nuclei count (cytotoxicity indicator), at 2.08 µM; inhibition: at 2 µM, stronger effect = higher value, 0% TNFa-plus-vehicle, 100% no-TNFa wells
[2] = inhibitors of mutant huntingtin aggregation, primary screen, imaging, exon1htt(103Q)mCFP cells, high-content imaging (AID 483;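 active = visual image review flags a hit and inhibition of aggregation exceeds 20%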;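 note: compound exposure lasted 3 days before fixation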;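 for nuclei count: percent of the per-plate median nuclei count of sample wells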); conditions: exon1htt(103Q)mCFP cell line, aggregate imaging, at 2 µM; inhibition of aggregation: stronger effect = higher value; nuclei count: measured here: cell count, toxicity
[3] = inhibitors of E-selectin induction by TNFa, primary screen, imaging, HUVEC, immunofluorescence, MLSMR starter and 10KST1 sets (AID 487;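 active = visually confirmed hit in the image check and inhibition above 20%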;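 for inhibition: signal is fraction of cell area covered by stained E-selectin grains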;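 for nuclei count: 100% = median nuclei count of all wells on the same plate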); conditions: HUVEC TNFalpha-induced E-selectin immunofluorescence imaging, at 2 µM; inhibition: stronger effect = higher value; nuclei count: measured here: cell number, toxicity
[4] = target: Voltage-gated potassium channel subunit beta-2 (Rattus norvegicus) (UniProt P62483); experiment: KvBeta enzyme negative modulators, primary screen, biochemical, NADPH fluorescence (AID 622;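 active = fluorescence slope higher than the sample average by over 3 SD, cut at about -0.22 in these data, passing the limit was not always enough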;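 note: slope of raw intensity against log time taken from 70 to 1610 s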); conditions: recombinant KvBeta, 4-cyanobenzaldehyde reduction, at 10 µM, stronger effect = higher value
[5] = target: Voltage-gated potassium channel subunit beta-2 (Rattus norvegicus) (UniProt P62483); experiment: KvBeta positive modulators, primary screen, biochemical, NADPH fluorescence (AID 623); conditions: Recombinant KvBeta, NADPH fluorescence decrease slope, 10 min; at 10 µM; stronger effect = lower value;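 note: fluorescence intensity change per second fitted from 20 to 320 s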
[6] = target: Alpha-2C adrenergic receptor (Homo sapiens) (UniProt P18825); experiment: modulators of alpha2C/GIRK thallium flux, primary screen, cell-based, HEK293 alpha2C/GIRK1/2 (AID 624;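 active = fluorescence slope after compound addition differing from the mean of all screened samples at 99.7% confidence, in either direction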;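 note: slope of fluorescence ratio to pre-addition baseline per second over 15 to 24 s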); conditions: thallium flux BTC fluorescence, at 10 µM, actives lie on both sides
[7] = inhibitors of Sendai virus-induced IRF3 signaling, primary screen, TLR/RLR signaling modifier project, cell-based, Sendai virus stimulus, luciferase, 10K MLSCN set (AID 602276;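 active = inhibition at or above 50% at 10 µM; inactive = inhibition below 50%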;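 note: firefly luciferase from ISG56 promoter only with Renilla not read in this screen; 0% = Sendai virus plus DMSO and 100% = medium plus DMSO without virus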); conditions: HEK293 RL24 IRF3 luciferase reporter, at 10 µM, stronger effect = higher value
[8] = inhibitors of poly I:C-induced TLR3 signaling, primary screen, cell-based, poly I:C stimulus, luciferase, 10K MLSCN set (AID 602277;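 active = inhibition of the reporter signal at or above 50%; inactive = inhibition below 50%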); conditions: HEK293-TLR3 RL24 IRF3 luciferase reporter, at 10 µM, stronger effect = higher value

Chain of Voltage-gated potassium channel subunit beta-2 (Rattus norvegicus) (P62483 whole entry, looked up): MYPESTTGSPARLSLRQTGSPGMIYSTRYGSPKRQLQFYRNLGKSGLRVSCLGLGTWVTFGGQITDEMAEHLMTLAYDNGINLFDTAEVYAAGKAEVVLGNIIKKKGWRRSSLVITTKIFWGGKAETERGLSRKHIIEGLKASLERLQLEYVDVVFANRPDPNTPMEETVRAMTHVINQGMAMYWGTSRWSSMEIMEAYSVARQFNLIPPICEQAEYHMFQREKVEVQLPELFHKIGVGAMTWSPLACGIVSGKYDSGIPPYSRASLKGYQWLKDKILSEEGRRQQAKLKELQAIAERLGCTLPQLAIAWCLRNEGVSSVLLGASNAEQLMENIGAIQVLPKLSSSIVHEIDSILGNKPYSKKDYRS
Chain of Alpha-2C adrenergic receptor (Homo sapiens) (P18825 whole entry, looked up): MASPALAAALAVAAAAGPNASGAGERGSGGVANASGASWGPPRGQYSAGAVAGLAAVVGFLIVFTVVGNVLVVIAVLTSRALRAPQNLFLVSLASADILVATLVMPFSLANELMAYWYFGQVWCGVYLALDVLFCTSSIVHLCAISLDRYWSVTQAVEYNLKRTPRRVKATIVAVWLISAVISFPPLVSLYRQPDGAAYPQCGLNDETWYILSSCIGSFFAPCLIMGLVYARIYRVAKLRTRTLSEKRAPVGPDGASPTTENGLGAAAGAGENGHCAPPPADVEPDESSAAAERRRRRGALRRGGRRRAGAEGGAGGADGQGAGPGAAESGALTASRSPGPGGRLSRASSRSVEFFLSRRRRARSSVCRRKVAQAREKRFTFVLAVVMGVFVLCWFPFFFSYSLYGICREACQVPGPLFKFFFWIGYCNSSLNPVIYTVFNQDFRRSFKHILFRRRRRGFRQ

In the case of `COc1ccccc1N1CCN(S(=O)(=O)CC23CCC(CC2=O)C3(C)C)CC1` (centres undefined), the cell count [1] is reported as 522, the inhibition [1] is reported as -8.1% (inactive) and the inhibition of aggregation [2] is reported as 20.7% (inactive). The nuclei count [2] was 103%, the inhibition [3] was -64.4% (inactive) and the nuclei count [3] was 157%. For the same compound, the fluorescence slope [4] was -0.452 (inactive), the NADPH fluorescence slope [5] was -3.6e-05 (inactive) and the slope [6] was 0.00394 (inactive). The inhibition [7] was 9.34% (inactive) and the inhibition [8] was 25.6% (inactive).

With `CCC(C)NC(=O)CCNS(=O)(=O)c1ccc(Br)cc1` (centres undefined) the cell count [1] was 605, the inhibition [1] was -17% (inactive) and the inhibition of aggregation [2] was 17.5% (inactive). For the same compound, the nuclei count [2] was 66.3%, the inhibition [3] was -109% (inactive) and the nuclei count [3] was 118%. For the same compound, the fluorescence slope [4] was -0.325 (inactive), the NADPH fluorescence slope [5] was 6.7e-06 (inactive) and the slope [6] was 0.00362 (inactive). For the same compound, the inhibition [7] was 3.69% (inactive) and the inhibition [8] was 33% (inactive).

For `Cc1ccc(S(=O)(=O)C2(C(=O)NC3CCCC3)CC2)cc1`, the cell count [1] was 463, the inhibition [1] was -4.2% (inactive) and the inhibition of aggregation [2] was -10.8% (inactive). The nuclei count [2] was 110%, the inhibition [3] was -58.4% (inactive) and the nuclei count [3] was 115%. For the same compound, the fluorescence slope [4] was -0.602 (inactive), the NADPH fluorescence slope [5] was 1.6e-05 (inactive) and the slope [6] was 0.00643 (inactive). The inhibition [7] was 13.7% (inactive) and the inhibition [8] was 36.5% (inactive).

In the case of `Cc1ccc2oc(=O)c3cnn(CC(=O)N4CCCCC4C)c3c2c1` (centres undefined), the cell count [1] is reported as 661, the inhibition [1] is reported as 3.9% (inactive) and the inhibition of aggregation [2] is reported as -4% (inactive). The nuclei count [2] was 77.1%, the inhibition [3] was 3.2% (inactive) and the nuclei count [3] was 88.1%. The fluorescence slope [4] was -0.518 (inactive), the NADPH fluorescence slope [5] was -1.6e-05 (inactive) and the slope [6] was 0.00597 (inactive). For the same compound, the inhibition [7] was 3.36% (inactive) and the inhibition [8] was 23.4% (inactive).

For `O=C(COC(=O)c1cnccn1)Nc1ccc2c(c1)OCO2`, the cell count [1] was 589, the inhibition [1] was 7.8% (inactive) and the inhibition of aggregation [2] was -8% (inactive). The nuclei count [2] was 103%, the inhibition [3] was -56.6% (inactive) and the nuclei count [3] was 105%. The fluorescence slope [4] was -0.484 (inactive), the NADPH fluorescence slope [5] was -2.2e-05 (inactive) and the slope [6] was 0.00566 (inactive). For the same compound, the inhibition [7] was 5.28% (inactive) and the inhibition [8] was 21.1% (inactive).

For `O=C(c1ncc[nH]1)c1ccccc1C(=O)N1CCOCC1`, the cell count [1] was 399, the inhibition [1] was 15.2% (inactive) and the inhibition of aggregation [2] was 27.9% (inactive). For the same compound, the nuclei count [2] was 111%, the inhibition [3] was -232% (inactive) and the nuclei count [3] was 116%. The fluorescence slope [4] was -0.515 (inactive), the NADPH fluorescence slope [5] was -0.000166 (inactive) and the slope [6] was 0.00482 (inactive). The inhibition [7] was -6.47% (inactive) and the inhibition [8] was 4.36% (inactive).

With `O=C(CSc1nnc(-c2ccccc2)o1)NC1CCCCC1` the cell count [1] was 355, the inhibition [1] was 0% (inactive) and the inhibition of aggregation [2] was 8% (inactive). For the same compound, the nuclei count [2] was 109%, the inhibition [3] was -10.5% (inactive) and the nuclei count [3] was 103%. The fluorescence slope [4] was -0.55 (inactive), the NADPH fluorescence slope [5] was 2e-05 (inactive) and the slope [6] was 0.0067 (inactive). For the same compound, the inhibition [7] was 5.13% (inactive) and the inhibition [8] was 0.841% (inactive).

For `CC(C)(C)n1nnnc1C(c1cccs1)N1CCN(Cc2ccccc2)CC1` (centres undefined), the cell count [1] was 482, the inhibition [1] was -5.1% (inactive) and the inhibition of aggregation [2] was 0% (inactive). The nuclei count [2] was 100%, the inhibition [3] was -163% (inactive) and the nuclei count [3] was 230%. The fluorescence slope [4] was -0.606 (inactive), the NADPH fluorescence slope [5] was -6.2e-06 (inactive) and the slope [6] was 0.00586 (inactive). The inhibition [7] was 15.9% (inactive) and the inhibition [8] was 17.6% (inactive).

In the case of `O=C(NCc1ccccc1)N[C@@H](Cc1ccccc1)C(=O)O`, the cell count [1] is reported as 666, the inhibition [1] is reported as 6.9% (inactive) and the inhibition of aggregation [2] is reported as -0.3% (inactive). The nuclei count [2] was 116%, the inhibition [3] was 4.5% (inactive) and the nuclei count [3] was 111%. For the same compound, the fluorescence slope [4] was -0.43 (inactive), the NADPH fluorescence slope [5] was -4.1e-05 (inactive) and the slope [6] was 0.00384 (inactive). The inhibition [7] was 10.6% (inactive) and the inhibition [8] was 33.8% (inactive).

For `O=c1c2cc3ccccc3n2cnn1Cc1ccccc1F`, the cell count [1] was 345, the inhibition [1] was -8.5% (inactive) and the inhibition of aggregation [2] was 29.9% (inactive). For the same compound, the nuclei count [2] was 89.6%, the inhibition [3] was -105% (inactive) and the nuclei count [3] was 108%. The fluorescence slope [4] was -0.51 (inactive), the NADPH fluorescence slope [5] was 3.1e-05 (inactive) and the slope [6] was 0.00758 (inactive). For the same compound, the inhibition [7] was -21.7% (inactive) and the inhibition [8] was -7.8% (inactive).

For `COc1ccc(C(=O)NCc2nc3ccccc3[nH]2)cc1OC`, the cell count [1] was 679, the inhibition [1] was -0.5% (inactive) and the inhibition of aggregation [2] was 6.6% (inactive). The nuclei count [2] was 82.2%, the inhibition [3] was -7.5% (inactive) and the nuclei count [3] was 112%. The fluorescence slope [4] was -0.582 (inactive), the NADPH fluorescence slope [5] was 3.9e-06 (inactive) and the slope [6] was 0.0061 (inactive). The inhibition [7] was -1.85% (inactive) and the inhibition [8] was 25% (inactive).

With `CCOc1ccc(Cn2nnc(C(=O)Nc3ccc(OC)cc3OC)c2N)cc1` the cell count [1] was 720, the inhibition [1] was -6.1% (inactive) and the inhibition of aggregation [2] was 7.2% (inactive). The nuclei count [2] was 108%, the inhibition [3] was -9.7% (inactive) and the nuclei count [3] was 106%. The fluorescence slope [4] was -0.49 (inactive), the NADPH fluorescence slope [5] was -3.6e-05 (inactive) and the slope [6] was 0.00559 (inactive). The inhibition [7] was -5.26% (inactive) and the inhibition [8] was -8.45% (inactive).

For `COCc1nnc(NS(=O)(=O)c2ccc(Br)cc2)s1`, the cell count [1] was 757, the inhibition [1] was -12.1% (inactive) and the inhibition of aggregation [2] was 13.5% (inactive). For the same compound, the nuclei count [2] was 102%, the inhibition [3] was 30.4% (inactive) and the nuclei count [3] was 90.2%. For the same compound, the fluorescence slope [4] was -0.362 (inactive), the NADPH fluorescence slope [5] was 4.4e-05 (inactive) and the slope [6] was 0.00659 (inactive). For the same compound, the inhibition [7] was 18.1% (inactive) and the inhibition [8] was 19.6% (inactive).

With `CCOC(OCC)P(=O)(C(C)C)C(C)C` the cell count [1] was 491, the inhibition [1] was 6% (inactive) and the inhibition of aggregation [2] was -0.1% (inactive). For the same compound, the nuclei count [2] was 93.4%, the inhibition [3] was -53.6% (inactive) and the nuclei count [3] was 134%. For the same compound, the fluorescence slope [4] was -0.443 (inactive), the NADPH fluorescence slope [5] was 4e-05 (inactive) and the slope [6] was 0.00549 (inactive). For the same compound, the inhibition [7] was 17.5% (inactive) and the inhibition [8] was 17.3% (inactive).
